PubChem BioAssay AID589 (National Center for Advancing Translational Sciences (NCATS), 2007)
Hit rate of the full screen: of about 59,000 compounds, about 6,200 (11%) were called active. Inconclusive results (about 9%) are left out. Rule as the data show it: active = max dye-equivalent concentration above about 10 nM; inconclusive = mostly about 1.1 nM to 9.6 nM; inactive = weaker than that. The list comes from a sample in which actives are over-represented; it also holds similar structures and randomly drawn compounds.

Assay: qHTS Assay for Spectroscopic Profiling in 4-MU Spectral Region
Settings: compound autofluorescence, 340/450 nm, 4-MU equivalents; hits give high values
From the text: NIH Molecular Libraries Screening Centers Network [MLSCN] NIH Chemical Genomics Center [NCGC] […] Occasionally, the artifactual effect may originate from the compounds own spectral or other biophysical properties which generally tend to track its assay concentration. Pre-screening/profiling the library with respect to the compounds spectral properties should help one exclude false positives early on. While the most informative fluorescent profiling data set is obtained by performing a full excitation and emission scan of each well by using a monochromator-based plate reader, such an approach is practical only on a very limited scale as scanning each well requires long time. An alternative approach, applied here, is to perform plate reader scans using selected excitation and emission wavelength pairs to generate a multidimensional relational database that correlates compound concentration and the respective relative fluorescence intensity at a given wavelength set. A standard curve of 4-methylumbelliferone (4-MU) present on each plate as six-point concentration series, was used to compute a normalized fluorescence response, termed dye-equivalent concentration, for each compound at each concentration.
NCGC Assay Protocol Summary: Buffer: 100 mM Tris buffer, pH 8.0 Dye standard plate: The wells in columns 1 through 4 of a Kalypsys polypropylene 1536-well compound plate were filled with standard solutions of fluorophore corresponding to the spectral region of interest. Solutions of 4-MU were placed in the following wells: A1, B1: 3 mM, A2, B2: 300 uM, A3, B3: 30 uM, A4, B4: zero (DMSO), C1, D1: 3 uM, C2, D2: 900 nM, C3, D3: 300 nM, C4, D4: zero (DMSO). Assay Steps: Six uL of buffer were dispensed to 1536-well Greiner black plates. Compounds and dye standards (23 nL) were transferred via Kalypsys PinTool. The plates were incubated for 15 min at room temperature, and then read on ViewLux (Perkin-Elmer) High-throughput CCD imager using 340 nm and 450 nm excitation and emission filter set. Keywords: NIH Roadmap, MLSCN, MLI, MLSMR, qHTS, NCGC, Fluorescent Profiling, 4MU, 4-MU

SMILES	max dye-equivalent concentration
COc1ccc2[nH]cc(CCNc3ncnc4ccc(-c5ccccc5CN(C)C)cc34)c2c1	inactive
CN1CCc2[nH]nc(-c3n[nH]c4c3CN(C)CC4)c2C1	inactive
COC(=O)c1cnn2c(C(F)(F)F)cc(-c3ccco3)nc12	970 nM (active)
CC(=O)Cc1nsc(NC(=O)c2ccc(COc3ccc(C)cc3)o2)n1	inactive
COc1ccc(OC)c(NC(=O)CCN2CCC(C)CC2)c1	inactive
CCOc1cc(C)c(Cl)cc1S(=O)(=O)n1nnc2ccccc21	inactive
CCn1c(CSc2ncccn2)nnc1SCC(=O)N1c2ccccc2CC1C (stereo unspecified)	inactive
CCOc1ccccc1Oc1cn[nH]c1-c1ccc(OC)cc1O	inactive
O=C(c1cccc2ccccc12)N1CCN(c2ccccc2F)CC1	inactive
CCCCn1c(SCC(=O)NCC2CCCO2)nc2ccc(N3CCOCC3)cc2c1=O (stereo unspecified)	62 nM (active)
CCOC(=O)c1ccc(N2C(=O)CC(N3CC(C)OC(C)C3)C2=O)cc1 (stereo unspecified)	inactive
Cc1cc(-n2nc(C)cc2C)n2ncc(-c3ccccc3)c2n1	inactive
Cc1c(NC(=O)c2cccnc2)c(=O)n(-c2ccccc2)n1C	inactive
Cn1c(-c2ccco2)nc2cc3ccccc3cc21	890 nM (active)
CS(=O)(=O)c1ccc2nc(NC(=O)CN3CCCCCC3)sc2c1	inactive
CS(=O)(=O)N1CCC2(CC1)CN(Cc1cc(C(F)(F)F)cc(C(F)(F)F)c1)C2	inactive
Cc1cc(Cl)c(S(=O)(=O)NCC2CCCO2)cc1OCC(N)=O (stereo unspecified)	inactive
CC1(C)S[C@@H]2[C@@H](NC(=O)[C@@H](N)c3ccccc3)C(=O)N2[C@H]1C(=O)O	44 nM (active)
CS(=O)(=O)N(CC(=O)N1CCN(Cc2ccc3c(c2)OCO3)CC1)c1ccc2c(c1)OCO2	inactive
COc1ccc(S(=O)(=O)N2CCOCC2)cc1C(=O)Nc1nc2ccccc2s1	35 nM (active)
COCCn1c(C)cc(C(=O)CSc2ncnc3sc4c(c23)CCC4)c1C	inactive
CCCCCCC(=O)N(O)C1CC(=O)N(c2ccccc2)C1=O (stereo unspecified)	inactive

SMILES	max dye-equivalent concentration
CCCC(NC(=O)c1ccccc1)c1nc2ccccc2n1Cc1ccc(C(=O)OC)o1 (stereo unspecified)	inactive
N#CCCN(CCC#N)c1nnc(-c2ccccc2)s1	inactive
CC1(CCC(=O)OC2CCCCC2)OCCO1	inactive
COc1cccc(OCC(=O)Nc2ccccc2C(N)=O)c1	inactive
O=C(Nc1nc2ccc(S(=O)(=O)N3CCCC3)cc2s1)C1CCCO1 (stereo unspecified)	inactive
COc1ccc(OC)c(N=Cc2c(O)[nH]c3ccccc23)c1	59 nM (active)
CC(C)OCCCNc1ncnc2c1[nH]c1ccc(F)cc12	12 nM (active)
Cn1c(=S)c2[nH]c(SCCCc3ccccc3)nc2n(C)c1=O	13 nM (active)
CC(C)OC(=O)c1cc(NC(=O)C2C3CCC(O3)C2C(=O)O)cc(C(=O)OC(C)C)c1 (stereo unspecified)	14 nM (active)
Cc1ccc(C(c2nnnn2C(C)(C)C)N2CCc3ccccc3C2)cc1 (stereo unspecified)	inactive
O=C(Nc1cc(N2CCOCC2)ncn1)NC1(C(F)(F)F)Oc2ccc(Cl)cc2O1 (stereo unspecified)	inactive
CCC(=O)Nc1ccccc1N1CCN(S(C)(=O)=O)CC1	inactive
Cc1cccc(Cn2c(SCCO)nc3c2c(=O)n(C)c(=O)n3C)c1	inactive
COc1ccc(OC)c(CNC(=O)C2CCCN(c3nc4ccccc4o3)C2)c1 (stereo unspecified)	inactive
Nc1nnnn1/N=C/c1cccs1	inactive
CCCn1c(=O)c(-c2ccccc2)c(O)c2ccccc21	inactive
COc1ccc(C2C(C(=O)Nc3ccccc3OC)=C(C)Nc3nnnn32)c(OC)c1 (stereo unspecified)	inactive
Cc1cccc2nc(CNc3ccc(F)cc3)cn12	inactive
Cc1cnc(CNc2ncncc2-c2ccccc2Cl)cn1	inactive
COc1cccc(Nc2ncc3ncc(=O)n(C4CC4)c3n2)c1	inactive
CCNc1nc(SCCOc2ccccc2)nc(N(C)C)n1	inactive
CC(C)C1Cc2c(sc3c2c(=O)n(-c2ccccc2)c2nncn32)CO1 (stereo unspecified)	inactive

SMILES	max dye-equivalent concentration
Cc1cc(=O)n2c3c(cccc13)CCC2	inactive
CCCc1cc(=O)oc2c(C)c(O)c(CN3CCCCC3)cc12	7800 nM (active)
O=C1CCCC2=C1C(c1cccs1)n1nc(SCc3ccccc3)nc1N2 (stereo unspecified)	110 nM (active)
CCOC(=O)c1[nH]c2ccccc2c1N=C(C)N(CC)CC	inactive
CCCOc1ccc(/C(O)=C2/C(=O)C(=O)N(CCN(C)C)C2c2ccc(OC)c(OC)c2)cc1 (stereo unspecified)	inactive
CCN(CC)CCCN1C(=O)C(=O)/C(=C(/O)c2c(C)nc3ccccn23)C1c1ccc(C)o1 (stereo unspecified)	inactive
CCc1c(C)nc2ncnn2c1N1CCC(C(=O)NCc2ccc3c(c2)OCO3)CC1	inactive
Cn1c(C(=O)NCCN2CCc3ccccc3C2)cc2c(=O)[nH]c3ccccc3c21	inactive
CCC(=O)Nc1nc2ccccc2n1Cc1ccccc1C	inactive
Cc1ccc(NC(=O)CS(=O)CC(=O)N(c2ccccc2)C(C)C(=O)NC2CCCC2)cc1 (stereo unspecified)	inactive
COc1cccc(-c2nnc(N(C)C(=O)c3ccno3)s2)c1	34 nM (active)
O=C(c1cc(C(F)(F)F)cc(C(F)(F)F)c1)N1CCC[C@@]2(CCN(c3ccccn3)C2)C1	inactive
C=CCSC1=C(C#N)C(c2cc(Br)c(O)c(OC)c2)CC(=O)N1 (stereo unspecified)	inactive
Cn1nnc2cc(C(=O)NCCC3=CCCCC3)ccc21	inactive
CCCCNc1nc2ccccc2nc1NS(=O)(=O)c1cccs1	45 nM (active)
CC12C(=O)N(n3cnnc3)C(=O)C1C1C=CC2C1 (stereo unspecified)	inactive
O=C(CCC(=O)N1CCN(S(=O)(=O)c2ccccc2)CC1)NC1CCCc2ccccc21 (stereo unspecified)	inactive
Cc1nc(SCC(=O)Nc2cc(C)on2)c2c(C)c(C)sc2n1	inactive
O=C(c1cccnc1NCc1ccccc1)N1CCOCC1	inactive
COc1ccc(-c2n[nH]c(C)c2-c2ccc(OC)c(OC)c2)c(O)c1	inactive
CC(=O)c1cccc(S(=O)(=O)N2CCC(n3nnc4cc(F)ccc43)CC2)c1	inactive
CCCCCOC(=O)C1=C(C)Nc2nnnn2C1c1ccc(OC)c(OC)c1OC (stereo unspecified)	inactive

SMILES	max dye-equivalent concentration
O=C(Nc1ncccn1)c1cccs1	inactive
Cc1ccc(S(=O)(=O)N2CCC(C(=O)N[C@@H](C)C(=O)NCCc3ccccc3)CC2)cc1	inactive
CCOC(=O)c1cc2cc(C)ccc2[nH]1	inactive
Cn1c(=O)c2c(nc(OCc3cccnc3)n2Cc2ccccc2)n(C)c1=O	inactive
CCc1ccc(NC(=O)CSc2nnc(-c3cnccn3)n2Cc2ccco2)cc1	inactive
C#CCNc1nc(C(C)C)nc2c1nnn2Cc1ccccc1F	inactive
COc1ccc(-c2nnc(SC(C)C#N)o2)cc1 (stereo unspecified)	inactive
COc1ccccc1N1CCN(Cc2nnnn2CCc2ccccc2)CC1	inactive
N#C/C(=C1\CCCN1)c1nc(-c2ccccc2)cs1	inactive
CCc1cc2c(=O)c(-c3ccon3)c(N)oc2cc1OC	inactive
CCOC(=O)c1c(C(C#N)C#N)cc(C)nc1C	inactive
CCc1nnc(NC(=O)CSc2nnc(Cc3ccccc3)n2-c2ccc(OC)cc2)s1	inactive
CCOC(=O)c1oc2ccccc2c1NC(=O)c1cccs1	18 nM (active)
Cc1noc(C)c1C(=O)OCC(=O)/C=C1\N(C)c2ccccc2C1(C)C	150 nM (active)
COc1ccc(OCc2ccc(-c3nc4ccccc4c(=O)n3N)o2)cc1	inactive
O=C1[C@@H]2C(Cc3ccc(O)cc3)NC3(C(=O)Nc4ccc(F)cc43)[C@@H]2C(=O)N1c1ccc(F)cc1 (stereo partly specified)	inactive
CCOC(=O)c1c(NC(=O)c2cccs2)sc(C)c1C	190 nM (active)
Cc1ccc(-c2noc(CN3CCN(Cc4ccccc4)CC3)n2)cc1	inactive
CC(=O)N1CCN(CCN=CC2=C(O)CC(C)(C)CC2=O)CC1	inactive
CSc1ccc(-c2c(C#N)c(N)nc3c2c(C)nn3-c2ccccc2)cc1	360 nM (active)
O=C(NCc1ccccn1)c1cnc2sccn2c1=O	inactive
COc1ccc(OCC(=O)N2CCN(C(=O)COc3ccccc3)CC2)cc1	inactive

SMILES	max dye-equivalent concentration
COc1ccc(CCN(Cc2cc3cccc(C)c3[nH]c2=O)C(=O)N2CCCC2)cc1OC	inactive
CCCn1c(SCC(=O)N2CCc3ccccc32)nnc1-c1ccncc1	inactive
CCOC(=O)N1CCC(C(N)=O)CC1	inactive
O=C(CSc1nnc(-c2cccnc2)n1Cc1ccco1)c1ccc(Cl)cc1	inactive
Clc1ccccc1-c1cc(NCCN2CCOCC2)ncn1	inactive
O=C(CN1CCOCC1)Nc1ccc(NC(=O)CN2CCOCC2)c(Cl)c1	inactive
CCOc1ccc(NCCC(=O)c2ccc3c(c2)OCO3)cc1	inactive
Cc1c(NC(=O)C(C)OC(=O)c2cc3c4ccccc4n(C)c3s2)c(=O)n(-c2ccccc2)n1C (stereo unspecified)	110 nM (active)
COc1ccccc1NC(=O)CSc1nc2sc(C)c(C)c2c(=O)n1Cc1ccco1	inactive
CCOC(=O)N1CCN(C(=O)c2ccc3nc4cc(Cl)ccc4c(=O)n3c2)CC1	1300 nM (active)
c1ccc2c(NCC3CCCO3)nc(-c3ccncc3)nc2c1 (stereo unspecified)	inactive
COCCn1c(=O)c(-c2cc(F)cc(F)c2)nc2cnc(N3CCNCC3)nc21	350 nM (active)
O=C(Nc1ccon1)c1sc2ccccc2c1Cl	inactive
CCS(=O)(=O)N1CCC(C(=O)N2CCN(c3ccccc3)CC2)CC1	inactive
CCCOc1ccccc1-c1nc(SCCC(=O)O)n[nH]1	inactive
COCCn1c(=O)c(CCc2ccccc2)nc2cncnc21	83 nM (active)
C=CCn1c(COc2cccc3cccnc23)nnc1SCC(=O)OC	inactive
COc1ccc(OCC(=O)N2CCN(C(=O)c3cccs3)CC2)cc1	inactive
